Consider 14 compounds from PubChem BioAssay (NCI).

Holding throughout (experiment): NCI-60 one-dose screen, 48 h (100 = growth as untreated, 0 = no growth, -100 = all killed)
For one assay, the system named is HT29 colon. As to conditions: 10 µM unless noted.
A further assay has as its system SNB-75 CNS. As to conditions: 10 µM unless noted.
Another assay deals with SNB-19 CNS. Conditions: 10 µM unless noted.
The next assay relates to U251 CNS. As to conditions: 10 µM unless noted.
The subject of the next assay is PC-3 prostate. As to conditions: 10 µM unless noted.
The subject of a further assay is SK-MEL-5 melanoma. Conditions: 10 µM unless noted.
The subject of another assay is UACC-62 melanoma.
Another assay has as its system LOX IMVI melanoma. Conditions: 10 µM unless noted.
The test system of the next assay is SK-MEL-28 melanoma. As to conditions: 10 µM unless noted.
Another assay has as its system SK-MEL-2 melanoma. As to conditions: 10 µM unless noted.

Each structure is given as a SMILES string. “And” between values parts separate entries of the source, which are not always exact repeats. Equal entries are not always repeated. The panel holds about 83,000 compounds, 20% with a hit somewhere; the sample as a whole holds those more often.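 Assay: single dose, 48 h. Readout: percent growth (0 = no net growth; negative = cell death). Active: <10.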 A number with no mark means an inactive call. The source made the active and inactive calls.

On to `COc1ccc2c(c1)nc(N)c1c3ccccc3cn21`, for which the growth in the assay on HT29 colon is 73.8%; in the assay with SNB-75 CNS it was 67.6%; in the assay with SNB-19 CNS, 83.4%; in the assay on U251 CNS, 72.8%; in the assay on PC-3 prostate it was 84%; in the assay with SK-MEL-5 melanoma, 50.8%. The growth in the assay with UACC-62 melanoma (10 µM unless noted) was 58.7%; with LOX IMVI melanoma it was 74.3%; in the assay with SK-MEL-28 melanoma, 78.8%; in the assay on SK-MEL-2 melanoma it was 83.8%.
For `O=C(CCc1nnc2sc(-c3ccc(Cl)cc3Cl)nn12)c1nc2ccccc2[nH]1`, the growth with HT29 colon was -12.9% (active); in the assay with SNB-75 CNS, -45.8% (active); in the assay with SNB-19 CNS it was 7.75% (active); in the assay on U251 CNS, -83.1% (active); with PC-3 prostate it was -38.5% (active); with SK-MEL-5 melanoma, -70.2% (active). The growth is -85.1% (active) in the assay with UACC-62 melanoma (10 µM unless noted), -58% (active) in the assay with LOX IMVI melanoma, -60.1% (active) in the assay on SK-MEL-28 melanoma and -68.9% (active) in the assay with SK-MEL-2 melanoma.
Regarding `COc1ccc2c(c1)nc(N)c1c3cc(OC)c(OC)cc3cn21`, the growth was 9.28% (active) in the assay on HT29 colon; 57.1% with SNB-75 CNS; 62.2% with SNB-19 CNS; 30.6% in the assay on U251 CNS; 53.1% in the assay with PC-3 prostate; 34.1% in the assay with SK-MEL-5 melanoma. Further, the growth in the assay on UACC-62 melanoma (10 µM unless noted) was 22.1%; in the assay with LOX IMVI melanoma it was 53.2%; with SK-MEL-28 melanoma, 57.5%; in the assay on SK-MEL-2 melanoma, 47.7%.
In the case of `Cc1c(C(N)=O)sc2c1c(=O)n(Cc1ccccc1)c1nnc(SCC(=O)Nc3ccc(Cl)cc3)n21`, the growth with HT29 colon is 37.1%; in the assay on SNB-75 CNS it was -52% (active); in the assay with SNB-19 CNS, 58%; with U251 CNS, 20.2%; with PC-3 prostate it was 38.1%; in the assay on SK-MEL-5 melanoma it was 51.8%. The growth with UACC-62 melanoma (10 µM unless noted) is 57.6%; with LOX IMVI melanoma, 41.8%; in the assay with SK-MEL-28 melanoma, 17.3%.
Consider `COc1ccc2c(c1)nc(N)c1c3cc(C)c(C)cc3cn21`, for which the growth was 37.9% in the assay with HT29 colon; 92.8% in the assay on SNB-75 CNS; 77.5% in the assay on SNB-19 CNS; 53.9% in the assay with U251 CNS; 90.3% with PC-3 prostate; 58.8% in the assay on SK-MEL-5 melanoma. Besides, the growth in the assay on UACC-62 melanoma (10 µM unless noted) is 44%; with LOX IMVI melanoma, 75.4%; in the assay with SK-MEL-28 melanoma it was 81.1%.
Take `Cc1c(C(N)=O)sc2ncn(CC(=O)Nc3ccc(Cl)cc3)c(=O)c12`: the growth is 126% in the assay with HT29 colon; 101% in the assay on SNB-75 CNS; 103% in the assay with SNB-19 CNS; 102% with U251 CNS; 97% in the assay on PC-3 prostate; 107% with SK-MEL-5 melanoma. Further, the growth in the assay on UACC-62 melanoma (10 µM unless noted) was 99.2%; in the assay with LOX IMVI melanoma, 96.8%; in the assay on SK-MEL-28 melanoma it was 145%.
Regarding `O=c1ccn(C2CCCO2)c(=O)[nH]1` (stereo not drawn), the growth is 98.3% in the assay with HT29 colon; 91.9% with SNB-75 CNS; 109% with SNB-19 CNS; 97.2% with U251 CNS; 105% with PC-3 prostate; 111% with SK-MEL-5 melanoma. Further, the growth is 109% with UACC-62 melanoma (10 µM unless noted), 107% in the assay with LOX IMVI melanoma, 108% with SK-MEL-28 melanoma and 124% in the assay with SK-MEL-2 melanoma.
For `C=C(C)[C@H]1CC/C(C)=C/CC[C@]2(C)O[C@H]2CC/C(COC(C)=O)=C\C1=O`, the growth is 115% in the assay on HT29 colon; 120% with SNB-75 CNS; 108% in the assay with SNB-19 CNS; 101% with U251 CNS; 94.6% in the assay on PC-3 prostate; 109% with SK-MEL-5 melanoma. The growth with UACC-62 melanoma (10 µM unless noted) was 108%; with LOX IMVI melanoma, 88.1%; in the assay on SK-MEL-28 melanoma, 116%.
Regarding `O=[P@@]1(c2ccccc2)O[C@H](COCc2ccccc2)[C@@H](OCc2ccccc2)[C@H](OCc2ccccc2)[C@H]1NCc1ccccc1`, the growth was 10.9% with HT29 colon; 27.9% in the assay on SNB-75 CNS; 33.9% in the assay on SNB-19 CNS; 20.9% in the assay on U251 CNS; 10.5% in the assay with PC-3 prostate; 38% in the assay with SK-MEL-5 melanoma. Moreover, the growth in the assay on UACC-62 melanoma (10 µM unless noted) is 24%; with LOX IMVI melanoma, 5.71% (active); with SK-MEL-28 melanoma, 49.2%; with SK-MEL-2 melanoma, 29.5%.
For the compound `c1ccc2c(c1)[nH]c1c2cc[n+]2cc3c(cc12)CCCC3`, the growth with HT29 colon is 18.5%; with SNB-75 CNS, 77.3%; in the assay on SNB-19 CNS, 35.1%; in the assay on U251 CNS, 16.3%; in the assay with PC-3 prostate, 22.8%; in the assay on SK-MEL-5 melanoma it was 18.3%. For the same compound, the growth is 29.6% in the assay on UACC-62 melanoma (10 µM); -23.2% (active) and -48.3% (active) with UACC-62 melanoma (100 µM); 19.5% in the assay with LOX IMVI melanoma; 32.7% in the assay on SK-MEL-28 melanoma.
As to `COc1cc(OC)c2cc(C(=O)O)c(=O)oc2c1`, the growth in the assay with HT29 colon was 119%; with SNB-75 CNS, 125%; in the assay with SNB-19 CNS, 98%; with U251 CNS, 109%; in the assay on PC-3 prostate, 127%; with SK-MEL-5 melanoma, 94.6%. The growth with UACC-62 melanoma (10 µM unless noted) is 95.5%; in the assay on LOX IMVI melanoma, 67%; with SK-MEL-28 melanoma, 118%.
Regarding `CC(C)(C)c1ccc(S(=O)(=O)O)s1`, the growth is 106% with HT29 colon; 92.4% with SNB-75 CNS; 95.5% with SNB-19 CNS; 105% with U251 CNS; 52.7% in the assay with PC-3 prostate; 109% in the assay with SK-MEL-5 melanoma. Besides, the figures for the growth in the assay on UACC-62 melanoma (10 µM unless noted), in the assay on LOX IMVI melanoma and in the assay with SK-MEL-28 melanoma were 93.8%, 102% and 112%, respectively.
On to `O=c1[nH]c(=O)n(C2CC(O)C(CO)O2)cc1C(F)(F)F` (stereo not drawn), for which the growth in the assay on HT29 colon was 68.7%; in the assay with SNB-75 CNS it was 57.6%; in the assay on SNB-19 CNS it was 55.6%; in the assay on U251 CNS, 42%; with PC-3 prostate, 74.8%; in the assay with SK-MEL-5 melanoma, 29.8%. The growth in the assay on UACC-62 melanoma (10 µM unless noted) was 29.6%; in the assay on LOX IMVI melanoma, 18.3%; with SK-MEL-28 melanoma it was 75.2%; in the assay on SK-MEL-2 melanoma, -17.8% (active).
As to `CC(=O)NCCSC(=O)C(=O)SCCNC(C)=O`, the growth is 120% in the assay on HT29 colon; 93% with SNB-75 CNS; 104% in the assay with SNB-19 CNS; 108% in the assay with U251 CNS; 109% with PC-3 prostate; 104% with SK-MEL-5 melanoma. The growth was 99.4% with UACC-62 melanoma (10 µM unless noted), 104% in the assay with LOX IMVI melanoma and 118% in the assay with SK-MEL-28 melanoma.
